Reference: PubChem BioAssay (NCI)
This is part of a sample that, as a whole, favours compounds with a hit. Of some 83,000 tested, about 20% had one in any assay.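 Note: values are percent growth. 100 is the growth of untreated cells, values between 100 and 0 indicate rising inhibition; between -100 and 0 indicates cell death.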 Activity calls are given as the source filed them.

Tested on: HCC-2998 colon
Assay: NCI-60 one-dose screen, 48 h (100 = growth as untreated, 0 = no growth, -100 = all killed)
Details: 10 µM unless noted
Procedure: Growth inhibition of the HCC-2998 human tumor cell line is measured as a screen for anti-cancer activity. Cells are grown in 96 well plates and exposed to the test compound for 48 hours. Compounds are tested at a single concentration, which is 10^-5 M for most compounds. The reported endpoint is percent growth (GI% or GIPRCNT), where numbers from 0 - 100% represent growth inhibition, and numbers from -100% - 0 represent cell death. For example, a value of 40 represents 60% growth inhibition. A value of 0 means no net growth occurred over the course of the experiment. A value of -40 indicates 40% of cells at the beginning of the experiment died by the end of the experiment. A value of -100 means all cells are dead at the end of the experiment.
NCI-60 Human Tumor Cell Lines Screen was performed using the standard one-dose NCI protocol, which is described in more detail at https://dtp.cancer.gov/discovery_development/nci-60/default.htm.
Compounds with GIPRCNT values below 10 were considered active. Activity score was based on GIPRCNT using the following formula: […]
Score is 0 for GIPRCNT values of 100 or above, 50 for GIPRCNT values of 0, and 100 for GIPRCNT values of -100.

Compound	growth
O=C(N/N=C/c1ccccc1Cl)c1ccccc1Nc1ccnc(C(F)(F)F)c1	-20.7% (active)
O=[N+]([O-])c1ccc(Oc2cccc3c(Oc4ccc([N+](=O)[O-])cc4[N+](=O)[O-])cccc23)c([N+](=O)[O-])c1	110% (inactive)
CCN(CC)CCCC(Nc1c2ccc(Cl)cc2nc2ccc(OC)cc12)c1ccncc1 (stereo not given)	71% (inactive)
NC(=O)[C@@H]1Cc2ccccc2CN1C(=O)c1ccc2c(c1)Cc1ccccc1-2	98.9% (inactive)
C=C(C)[C@@H]1CC[C@]2(C#N)CC[C@]3(C)[C@H](CC[C@@H]4[C@@]5(C)CCCNC(C)(C)[C@@H]5CC[C@]43C)[C@@H]12	-40.2% (active)
CCOC(=O)CCC(=O)P(=O)(O)O	99.8% (inactive)
COc1cc(CNC(=O)CCCC/C=C/C(C)C)ccc1OCc1cn(-c2cccc([N+](=O)[O-])c2)nn1	101% (inactive)
C=C(C[n+]1ccccc1)[C@@H]1CC[C@]2(C(=O)OC)CC[C@]3(C)[C@H](CC[C@@H]4[C@@]5(C)CCC(=O)C(C)(C)[C@@H]5CC[C@]43C)[C@@H]12	90.9% (inactive)
COCCn1cc(-c2nc(-c3cc4cccnc4n3C)cs2)c2cc(OC)ccc21	39.6% (inactive)
O=C(/C=C/c1ccc(Cl)cc1)c1ccc(-n2cc(CN3CCN(c4cc5c(cc4F)c(=O)c(C(=O)O)cn5C4CC4)CC3)nn2)cc1	90.7% (inactive)
COc1ccc(S(=O)(=O)NC2c3ccccc3CC2O)cc1OC (stereo not given)	99.8% (inactive)
COc1cc2nc3cc([N+](=O)[O-])ccc3c(NCCCNCCO)c2cc1OC	-47.9% (active)
CC1(C)CC[C@]2(CO)CC[C@]3(C)C(=CC[C@@H]4[C@@]5(C)CCNCC(C)(C)[C@@H]5CC[C@]43C)[C@@H]2C1	-60.8% (active)
O=c1[nH]c(CN2CCN(c3ccccc3)CC2)nc2c(Br)cc(Br)cc12	101% (inactive)
COc1cc(/C=C/C(=O)c2ccc(-n3cc(CN4CCN(c5cc6c(cc5F)c(=O)c(C(=O)O)cn6C5CC5)CC4)nn3)cc2)cc(OC)c1OC	83.3% (inactive)
COC(=O)c1cc(-c2ccc(OC)c(OC)c2)[nH]c1N/N=C/c1c(Cl)cccc1Cl	53.2% (inactive)
O=C(CN1C(=O)c2ccccc2S1(=O)=O)Nc1nc(-c2cc3ccccc3oc2=O)cs1	102% (inactive)
Cc1c(C)c2c(c(C)c1OC(=O)CCC(=O)[O-])CCC(C)(CCCCCCCCCCC[P+](c1ccccc1)(c1ccccc1)c1ccccc1)O2 (stereo not given)	-70.3% (active)
CSc1nc(CC(C)C)c(C#N)c(=O)n1C	79.4% (inactive)
CCOC(=O)C1=C(c2ccccc2)N=C2N(c3ccccc3)N=C(C(C)=O)N2C1c1ccc(Br)cc1 (stereo not given)	103% (inactive)

Compound	growth
CC1=C([Se]CC(OC(=O)[C@@H](CO)NC(=O)OC(C)(C)C)C(=O)NCCCCCC(=O)OCc2ccccc2)C(=O)c2ccccc2C1=O (stereo not given in full)	-92.5% (active)
CC1=C(C(=O)c2ccccc2)C(c2ccc3c(c2)OCO3)NC(=S)N1 (stereo not given)	62.2% (inactive)
COc1ccccc1-c1nc2ccc3[nH]ncc3c2c2c1CCCC2	113% (inactive)
CN1CCN(Cc2ccc(NC(=O)c3cncc(C#Cc4c(N)ncc5c(F)cccc45)c3)cc2C(F)(F)F)CC1	-11.9% (active)
CCN(CC)c1ccc(/C=N/NC(=O)c2ccccc2Nc2ccnc(C(F)(F)F)c2)c(O)c1	76.7% (inactive)
Clc1ccc(C2=Nn3c(nnc3-c3cc(Cl)cc(Cl)c3Cl)SC2)cc1	-8.03% (active)
COc1cc(/C=N/NC(=O)c2ccc3nc(-c4ccc(Cl)cc4)[nH]c3c2)cc(OC)c1OC	80% (inactive)
Nc1ccc(N)c2c1C(=O)c1cccc([N+](=O)[O-])c1C2=O	-60.6% (active)
CC1=NC(=S)NC(c2ccccc2)/C1=C1/CC(c2ccccc2O)NN1 (stereo not given)	113% (inactive)
O=C(O)/C=C/c1cn(-c2ccccc2)nc1-c1ccc(F)cc1	103% (inactive)
CCOC(=O)c1ccc2c(c1)[n+](=O)c(C(C)=O)c(C(F)(F)F)n2[O-]	-17.1% (active)
CCOC(=O)CSc1nc2sc3c(c2c(=O)n1-c1ccccc1)CCCCC3	114% (inactive)
COc1cc(C)cc(-c2c(-c3cc(N4CC(O)C4)nc(-c4cccnc4)n3)cnn2C)c1	92.8% (inactive)
COc1ccc(Cn2cc3c(c2)-c2oncc2CC3)cc1	68.1% (inactive)
CCn1c2ccccc2c2cc(C(O)c3cccc4ncccc34)ccc21 (stereo not given)	-32.5% (active)
CC(C)(C)CC(C)(C)Nc1c(-c2c(O)c3ccccc3oc2=O)nc2sccn12	98.5% (inactive)
O=C1CCc2c(sc3[nH]c(=S)n(-c4cc(C(F)(F)F)cc(C(F)(F)F)c4)c(=O)c23)C1	-49.1% (active)
COC(=O)c1nc(-c2ccccc2)oc1S(=O)(=O)NCC(c1ccc(Cl)cc1)N1CCCCC1 (stereo not given)	117% (inactive)
CCN1CCN(C(=O)[C@]23CC[C@@H](C)[C@H](C)[C@@H]2C2=CC[C@@H]4[C@@]5(C)C/C(=C/c6ccncc6)C(=O)C(C)(C)[C@@H]5CC[C@@]4(C)[C@]2(C)CC3)CC1	-28.9% (active)
COc1ccc(CNc2c3ccccc3nc3ccccc23)cc1OC	30.1% (inactive)
